This passage reports z-score results from PubChem BioAssay.

Active and inactive are the calls of the source.

Test [1] in a line: A549 cell viability effects, profiling panel, calcein-AM fluorescence, 48 h, basal (AID 1162). The note with it: higher = more signal.
A short description of test [2]: adipocyte viability effects, profiling panel, cell-based, 3T3-L1 adipocytes, calcein-AM fluorescence, 48 h, basal (AID 1163). The note with it: 3T3-L1 adipocytes viability, higher = more signal.
A short description of test [3]: HepG2 cell viability effects, profiling panel, calcein-AM fluorescence, 48 h, basal (AID 1164). The note with it: higher = more signal.
The nature of test [4]: MM1S cell viability effects, profiling panel, calcein-AM fluorescence, 48 h, basal (AID 1165).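 Further: viability of MM1S multiple myeloma cells under basal unstimulated conditions.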 The conditions noted are these: higher = more signal.
A short description of test [5]: basal RPMI8226 viability, no added stimulus, profiling panel, cell-based, calcein-AM fluorescence, 48 h, PK04 Diversity Set (AID 1166).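 Further: cells grown under basal conditions without added stimulus.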 The conditions noted are these: RPMI8226 myeloma viability, higher = more signal.
The nature of test [6]: basal HepG2 mitochondrial membrane potential changes, profiling panel, cell-based, JC-1 fluorescence, 24 h, 100 nL compound (AID 1167). The note with it: higher = more signal.
A short description of test [7]: basal 3T3-L1 adipocyte mitochondrial potential changes, profiling panel, cell-based, JC-1 fluorescence, 3T3-L1 adipocytes, 24 h, 100 nL compound (AID 1168). The note with it: JC-1 mitochondrial fluorescence, higher = more signal, called active from +8 up or from −8 down.
The nature of test [8]: basal RPMI8226 mitochondrial membrane potential changes, profiling panel, cell-based, JC-1 fluorescence, 24 h, 100 nL compound (AID 1169). The note with it: RPMI8226 myeloma, JC-1 mitochondrial potential fluorescence, higher = more signal.
A short description of test [9]: basal MM1S mitochondrial membrane potential changes, profiling panel, cell-based, JC-1 fluorescence, 24 h, 100 nL compound (AID 1170). The note with it: higher = more signal.
A short description of test [10]: A549 lung cancer cell viability effects, profiling panel, resazurin fluorescence, 24 h, PK04 Diversity Set (AID 1171). The conditions noted are these: higher = more signal, called active from +8 up or from −8 down. In general terms: Alamar Blue is a resazurin reagent that responds to reducing activity.
Further: test concentration not given here.

On to `O=C1O[C@@H](c2ccccc2)[C@@H](c2ccccc2)N2[C@@H](c3ccc(O)cc3)[C@]3(C(=O)Nc4ccc(C#CC5(O)CCCCCC5)cc43)[C@@H](C(=O)Nc3nc4ccccc4s3)[C@H]12`, for which the z-score in test [1] is 1.46; in test [2] it was 2.07; in test [3], 0.417; in [4], -1.55; in test [5], -1.97; in test [6], -2.15. In addition, the z-score in test [7] is -0.444 (inactive); in test [8], -0.567; in [9], 0.159; in [10], 1.2 (inactive).

On to `COc1ccc([Si](C)(C)[C@H]2[C@H](CC(=O)N3Cc4ccccc4C[C@H]3CO)O[C@@]3(C(=O)N(Cc4cccc(N5CCOC5=O)c4)c4ccccc43)[C@@H]2C)cc1`, for which the z-score in [1] is 0.443; in test [2] it was 0.373; in test [3] it was -0.632; in [4] it was -0.913; in test [5] it was -0.727; in test [6], 1.31. In addition, the z-score in test [7] was 0.405 (inactive); in test [8], -1.1; in [9], -0.223; in test [10], -0.399 (inactive).

For the compound `CC(C)(C)OC(=O)CC[C@@]1(C(=O)NCc2ccccc2)N=C(c2ccc(OCCCO)cc2)O[C@@H]1c1ccccc1`, the z-score is -0.595 in test [1]; 1.16 in test [2]; -0.907 in test [3]; -2.37 in test [4]; -3.23 in test [5]; 1.9 in test [6]. In addition, the z-score was 4.19 (inactive) in test [7], -0.791 in test [8], -0.552 in test [9] and -2.88 (inactive) in test [10].

As to `C=CCC(OC(C)=O)[C@@H]1[C@@H](N(Cc2cccc3ccccc23)C(=O)Cc2ccc(F)cc2)c2cc(OCCCO)ccc2N1C(=O)Cc1ccc2ccccc2c1` (stereo not given in full), the z-score was 0.677 in [1]; -0.399 in [2]; 0.607 in [3]; 0.853 in test [4]; -0.538 in test [5]; 1.72 in [6]. Moreover, the z-score in test [7] is 0.38 (inactive); in [8], -0.0877; in [9], -0.24; in test [10] it was 0.775 (inactive).

As to `CC[C@@H]1C=C(C(=O)O)[C@H](c2ccccc2)N1S(=O)(=O)c1ccc([N+](=O)[O-])cc1`, the z-score in test [1] was -0.353; in test [2] it was -0.49; in [3] it was 0.271; in test [4] it was 0.0363; in test [5], 0.0806; in [6], 0.414. Further, the z-score in [7] is -0.375 (inactive); in test [8], 0.769; in test [9], -0.877; in test [10] it was 0.0551 (inactive).

Regarding `COCCOC(=O)N1C(=O)[C@@]2(c3cc(C#CC4=CCCCC4)ccc31)[C@H](c1ccc(O)cc1)N1[C@H](c3ccccc3)[C@H](c3ccccc3)OC(=O)[C@H]1[C@@H]2C(=O)N1CCCCCCC1`, the z-score is 1.43 in [1]; 1.06 in [2]; 0.0785 in test [3]; -0.278 in test [4]; -0.641 in test [5]; -0.926 in test [6]. Also, the z-score was 1.37 (inactive) in [7], -0.247 in test [8], 0.12 in test [9] and 0.676 (inactive) in test [10].

As for `O=C1O[C@H](c2ccccc2)[C@H](c2ccccc2)N2[C@H]1[C@@H](C(=O)Nc1nc3ccccc3s1)[C@]1(C(=O)Nc3ccc(C#CC4=CCCCC4)cc31)[C@H]2c1ccccc1OCCO`, the z-score in test [1] was -0.639; in [2] it was 0.313; in test [3], -0.557; in [4], -1.63; in [5], -1.07; in test [6] it was -2.86. The z-score in test [7] is -1.06 (inactive); in test [8], -0.798; in [9] it was -1.46; in test [10] it was -0.893 (inactive).

Turning to `CO[C@H]1COC(=O)[C@@H](C)NC(=O)CC=C[C@@H](C)[C@H](OC)COC(=O)CC=C[C@@H]1C`, the z-score in test [1] was 0.606; in test [2], 0.518; in [3], 0.468; in test [4], 0.377; in test [5] it was 0.771; in test [6], 1.44. For the same compound, the z-score was 1.86 (inactive) in test [7], -0.0629 in [8], 1.06 in test [9] and 0.775 (inactive) in test [10].

As for `COCCOC(=O)N1C(=O)[C@@]2(c3cc(C#CCNC(N)=O)ccc31)[C@H](C(=O)N1CCCCCCC1)[C@H]1C(=O)O[C@H](c3ccccc3)[C@H](c3ccccc3)N1[C@@H]2c1ccccc1OCCO`, the z-score in [1] is 1.01; in [2], -0.177; in [3] it was 1.04; in test [4], 1.38; in test [5], 0.767; in test [6], -1.3. The z-score in test [7] was 0.315 (inactive); in test [8], -0.587; in test [9], -1.57; in [10], -0.307 (inactive).

Consider `CCOC(=O)C1=CCC(c2cccc3ccccc23)N(S(=O)(=O)c2ccc(C)cc2)C1` (stereo not given), for which the z-score in [1] was -0.989; in [2] it was -1; in test [3], -0.106; in [4], -0.0257; in test [5] it was 0.291; in test [6] it was 1.98. For the same compound, the z-score in test [7] was -0.759 (inactive); in test [8], -0.498; in test [9], -1.64; in test [10], -0.658 (inactive).

`CO[C@H]1COC(=O)[C@@H](Cc2ccccc2)NC(=O)[C@@H](C)COC(=O)CC=C[C@@H]1C`: the z-score is 0.899 in test [1]; 0.172 in [2]; 0.662 in test [3]; 0.221 in [4]; 0.373 in test [5]; 0.606 in test [6]. Also, the z-score in test [7] is 0.0117 (inactive); in test [8], 0.175; in test [9] it was 0.662; in test [10], 1.2 (inactive).

Turning to `O=C1OCC=C[C@H]2OC34C=CCN(Cc5ccccc5)C(=O)[C@H]3N(CCCCCO)C(=O)[C@@H]4[C@@H]12` (stereo not given in full), the z-score in test [1] was 0.16; in test [2], 2.65; in test [3] it was -0.566; in [4], -0.231; in [5] it was -0.166; in test [6] it was 0.00385. The z-score in test [7] was 1.45 (inactive); in [8] it was 1.27; in [9], 1.72; in test [10], -0.208 (inactive).
